KDM5B inhibitor – inhibitors of human KDM5B histone demethylase | KDM5B demethylase, FDH-coupled NADH fluorescence (FDH is formaldehyde dehydrogenase) | Q9UGL1 | hit rate 2.6% among 220,000 | Potency, µM (top dose mostly 57.7 µM), most hits filed as inhibitors; active = well fitted inhibition curve with a large enough effect; note: 0% is about no effect; nearly all actives have a fitted effect of over 70% in size
Target sequence (Q9UGL1 whole entry, looked up): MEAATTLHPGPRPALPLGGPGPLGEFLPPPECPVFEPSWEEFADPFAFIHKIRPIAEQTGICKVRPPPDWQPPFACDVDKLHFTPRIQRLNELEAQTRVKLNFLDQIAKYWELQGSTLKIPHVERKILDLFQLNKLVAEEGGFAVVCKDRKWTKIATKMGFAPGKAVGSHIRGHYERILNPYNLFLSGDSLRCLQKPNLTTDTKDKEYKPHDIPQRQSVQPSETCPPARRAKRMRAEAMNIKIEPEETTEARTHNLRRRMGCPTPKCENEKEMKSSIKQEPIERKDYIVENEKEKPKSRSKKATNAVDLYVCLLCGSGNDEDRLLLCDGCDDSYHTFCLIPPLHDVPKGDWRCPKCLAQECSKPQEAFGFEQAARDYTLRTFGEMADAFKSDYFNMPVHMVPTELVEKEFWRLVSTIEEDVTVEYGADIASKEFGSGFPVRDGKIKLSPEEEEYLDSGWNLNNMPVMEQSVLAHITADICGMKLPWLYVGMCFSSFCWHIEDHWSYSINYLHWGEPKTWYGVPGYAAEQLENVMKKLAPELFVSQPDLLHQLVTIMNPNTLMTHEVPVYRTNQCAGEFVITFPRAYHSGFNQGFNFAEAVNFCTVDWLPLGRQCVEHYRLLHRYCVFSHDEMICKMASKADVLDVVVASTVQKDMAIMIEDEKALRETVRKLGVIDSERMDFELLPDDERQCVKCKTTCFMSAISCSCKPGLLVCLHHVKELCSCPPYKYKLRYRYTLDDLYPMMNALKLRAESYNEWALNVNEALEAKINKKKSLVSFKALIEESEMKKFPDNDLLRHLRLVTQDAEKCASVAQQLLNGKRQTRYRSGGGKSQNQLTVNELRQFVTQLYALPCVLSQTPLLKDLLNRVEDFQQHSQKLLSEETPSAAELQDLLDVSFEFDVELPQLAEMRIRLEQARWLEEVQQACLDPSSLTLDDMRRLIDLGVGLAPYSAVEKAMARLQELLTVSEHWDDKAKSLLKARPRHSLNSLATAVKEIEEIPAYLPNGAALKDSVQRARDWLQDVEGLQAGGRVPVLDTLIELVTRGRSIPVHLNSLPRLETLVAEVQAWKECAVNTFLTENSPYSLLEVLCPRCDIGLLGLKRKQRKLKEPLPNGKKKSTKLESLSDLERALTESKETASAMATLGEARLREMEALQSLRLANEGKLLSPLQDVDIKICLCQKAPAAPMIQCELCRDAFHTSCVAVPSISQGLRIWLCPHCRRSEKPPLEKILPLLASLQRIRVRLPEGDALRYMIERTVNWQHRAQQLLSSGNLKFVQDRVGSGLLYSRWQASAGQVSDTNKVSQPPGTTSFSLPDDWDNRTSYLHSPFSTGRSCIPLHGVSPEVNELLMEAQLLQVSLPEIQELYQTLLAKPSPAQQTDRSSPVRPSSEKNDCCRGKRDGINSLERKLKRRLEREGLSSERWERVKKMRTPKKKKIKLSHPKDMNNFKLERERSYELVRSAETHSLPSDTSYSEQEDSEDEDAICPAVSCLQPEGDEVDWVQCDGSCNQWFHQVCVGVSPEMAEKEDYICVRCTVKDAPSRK
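KDM5BΔAP (200 nM final) in 50 mM HEPES pH 7.5, 0.01% Tween-20 was preincubated 10 min at RT with compound over a concentration range. Substrate mix (H3K4me3 12.5 µM, α-KG 25 µM, Fe²⁺, ascorbate, NAD⁺, FDH) was added, and NADH fluorescence change over 30 min gave dose-response curves.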
* marks the source's active call; other numbers are inactive results; i = inactive. Shown is part of a subset that was picked to be rich in hits. Potency is the fitted concentration of half-maximal effect.

SMILES	KDM5B inhibitor
O=C(CCc1cccs1)NC1CCCC1	i
COc1cccc(Nc2nc(-c3ccc(CNC(=O)C(C)(C)C)s3)cs2)c1	i
CC(=O)N[C@@H]1CN(S(=O)(=O)c2sccc2C)C[C@H]1c1ccc(C)o1	i
COc1ccc(C(=O)Nc2c(NC3CCCCC3)c3ccccc3oc2=O)cc1	i
COCCCNC(=O)c1ccc(Cn2ccn3nc4c(c3c2=O)CCCC4)cc1	i
O=C(COc1cccc(F)c1)NCCc1nnc2ccccn12	i
CC1(C)[C@H]2CC[C@@H](CNC(=O)c3ccccc3Cl)[C@@H]1C2	i
Cn1cc(-c2cnc(Nc3ccc(F)cc3)c3c2CCO3)cn1	6.3µM*
O=C(NCC1CCCO1)C1CC(=O)N(c2cccc(Cl)c2)C1 (stereo not given)	i
CCOc1ccc(C(=O)N2CCC(c3nnc(-c4ccccc4OC)o3)CC2)cc1	i
CCn1c2ccccc2c2nnc(N3CCN(c4ccc(F)cc4)CC3)nc21	i
CCCCc1ccc(NC(=S)NCCc2ccc(Cl)cc2)cc1	i
CCN1C(=O)CN(C(=O)c2ccco2)CC12CCOCC2	i
Cc1cc(C)c(CNC(=O)c2cc(-c3ccc(CN(C)C)cc3)cc3ncn(C)c23)c(=O)[nH]1	i
Cc1cccc(C)c1OCC(=O)N1CCC(NC(=O)c2ccccc2)CC1	i
O=C(NCc1cnccn1)c1ccc(-c2ncc3cnc(C4=CCOCC4)cn23)cc1	35µM*
CCOC(=O)CSc1nc2c(c(=O)[nH]c(=O)n2C)n1CCCc1ccccc1	i
Cc1ccc(-c2ncc(CCNC(=O)c3ccccc3)[nH]2)cc1	i
CC(=O)c1cccc(NC(=O)C2(C#N)CCCC2)c1	i
Cc1noc(C)c1C1CCCN1Cc1cn(-c2ccccc2)nn1 (stereo not given)	i
COc1ccc(-c2ccnc(N[C@H]3CO[C@H]4[C@@H]3OC[C@@H]4NC(=O)Nc3ccc(C(C)=O)cc3)n2)cc1	i
CCCn1nc(C(=O)NC2CCCc3ccccc32)c2ccccc2c1=O (stereo not given)	i
COCCCNc1ncnc2sc3c(c12)CCN(Cc1cccnc1)C3	i
O=C1Cc2c(-c3ccsc3)n[nH]c2CN1Cc1ccccc1	i
c1cc(-c2ccnc3nc(CCC4CCCC4)nn23)ccn1	28µM*
SMILES	KDM5B inhibitor
CC(C)N(C(=O)COC(=O)c1cc2ccccc2[nH]1)C(C)C	i
O=C(N[C@H]1CCN2C(=O)c3cc(-c4cccc(C(F)(F)F)c4)ccc3NC(=O)[C@@H]2C1)c1cnccn1	i
CC(C)(C)OC(=O)NCCCC(=O)N1CCC(n2c(=O)[nH]c3ccccc32)CC1	i
COc1cccc(C(=O)c2sc(Nc3ccc(F)c(Cl)c3)nc2N)c1	i
CCOc1nccnc1NC1CCN(C(=O)c2ccnn2CC)CC1	28µM*
O=C(NC(=S)Nn1cnnc1)c1ccc(F)cc1Cl	i
COCC(=O)N1CCN2C(=O)c3cc(-c4ccc(OC)cc4)ccc3NC(=O)[C@H]2C1	32µM*
CCN(CC)S(=O)(=O)c1ccc(NS(=O)(=O)c2cccc(C(=O)O)c2)cc1	i
CC(=O)N1CC(CO)C2(CCN(C(=O)c3cc(C)n(C)n3)CC2)C1 (stereo not given)	i
CC(C)c1ccccc1-n1c(SCC(=O)N2CCC2)nc2ccccc2c1=O	i
COCc1nnc2n1CCC(NC(=O)c1ccc(C#N)cc1)CC2 (stereo not given)	i
COc1ccc(S(=O)(=O)N2CCN(c3cc(N4CCOCC4)nc(C)n3)CC2)c(C)c1C	i
CC(C)C[C@@H]1N[C@H](C(=O)NC2CCC2)Cc2c[nH]c3cccc1c23	i
O=C(Cc1noc2ccccc12)N[C@H](C1CCNCC1)C1CC(O)C1 (stereo not given in full)	i
CN(C)C[C@@H]1CN(c2ccccn2)C[C@H]1NC(=O)CC1=CCCCC1	32µM*
c1cncc(-c2nnc([C@H]3CCN(C4CCOCC4)C3)o2)c1	i
O=C1NCc2ccccc2CC12CCN(Cc1ccc(F)cc1F)CC2	i
CCNC(=O)N[C@H]1[C@H](O)[C@@H](Sc2ccccc2)[C@@H]2OC[C@H]1O2	i
COCCNc1ncccc1-c1noc([C@@H]2CCCN2Cc2ccccn2)n1	32µM*
Cc1cccc(-c2nocc2CCC(=O)NCc2ccccc2F)c1	i
Cc1cc(Cl)ccc1-c1ccccc1C=O	i
CN1CCCCC(CC(=O)NCc2ccccc2)C1=O (stereo not given)	i
O=c1cc(N2CCOCC2)oc2c(Nc3ccccc3)nccc12	i
O=C1Nc2ccc(-c3ccco3)cc2C(=O)N2CCN(C(=O)c3ccccc3)C[C@H]12	35µM*
COc1ccc(CNC(=O)c2cc(-c3ccc(C)cc3)nc3n[nH]c(-c4ccc(Br)cc4)c23)cc1	i

Assay outcomes deposited in PubChem BioAssay by National Center for Advancing Translational Sciences (NCATS).
